{"source": "paper PMC11062922", "about": "(Nature Chemical Biology, 2023)", "set-up_in_all_cases": "species or system human, MV4-11 + K-562 + COLO205 + SK-N-BE2 + OVCAR-8", "key": {"CDK16": {"test_system": "CDK16", "details": "read-out: apparent Kd, n = 1"}, "CHEK1": {"test_system": "CHEK1", "details": "read-out: apparent Kd, n = 1"}, "CSNK1D": {"test_system": "CSNK1D", "details": "read-out: apparent Kd, n = 1"}, "EPHA5": {"test_system": "EPHA5", "details": "read-out: apparent Kd, compound concentrations: 100 nM and 1000 nM (sheet 'Samples'), n = 1"}, "MARK3": {"test_system": "MARK3", "details": "read-out: apparent Kd, n = 1"}, "PIP4K2C": {"test_system": "PIP4K2C", "details": "read-out: apparent Kd, n = 1"}, "RPS6KA4": {"test_system": "RPS6KA4", "details": "read-out: apparent Kd, n = 1"}, "STK16": {"test_system": "STK16", "details": "read-out: apparent Kd, n = 1"}, "STK4": {"test_system": "STK4", "details": "read-out: apparent Kd, n = 1"}, "MAPK10": {"test_system": "MAPK10", "details": "read-out: apparent Kd, n = 1"}, "MAPK9": {"test_system": "MAPK9", "details": "read-out: apparent Kd, n = 1"}, "PRKAG2": {"test_system": "PRKAG2", "details": "read-out: apparent Kd; compound concentrations:100 nM and 1000 nM (sheet 'Samples'); n = 1"}, "PRKACA": {"test_system": "PRKACA", "details": "read-out: apparent Kd; compound concentrations:100 nM and 1000 nM (sheet 'Samples'); n = 1"}, "PRKACB": {"test_system": "PRKACB", "details": "read-out: apparent Kd; compound concentrations:100 nM and 1000 nM (sheet 'Samples'); n = 1"}, "[1]": {"details": "compound concentrations:100 nM and 1000 nM (sheet 'Samples')"}}, "note": "Like-named read-outs stand apart in the source and are kept apart here.", "data": [{"smiles": "O=C(O)C(F)(F)F.O=C(O)C(F)(F)F.O=c1[nH]ccc2nc(N[C@@H]3CCCNC3)nc(Nc3ccc(S(=O)(=O)N4CCOCC4)cc3)c12.O=c1[nH]ccc2nc(N[C@@H]3CCCNC3)nc(Nc3ccc(S(=O)(=O)N4CCOCC4)cc3)c12", "note": "[GSK2177277A]", "values": [{"measurement": "potency estimated from few doses", "setting": "CDK16; compound concentrations: 100 nM and 1000 nM (sheet 'Samples'), CATDS: 2.61766261640392E-2", "result": 32, "unit": "nM"}, {"measurement": "potency estimated from few doses", "setting": "CHEK1; compound concentrations: 100 nM and 1000 nM (sheet 'Samples'), CATDS: 1.19973934343878E-2", "result": 166, "unit": "nM"}, {"measurement": "potency estimated from few doses", "setting": "CSNK1D; compound concentrations: 100 nM and 1000 nM (sheet 'Samples'), CATDS: 1.4345830153399601E-2", "result": 107, "unit": "nM"}, {"measurement": "potency estimated from few doses", "setting": "EPHA5; CATDS: 6.3188743096270596E-3", "result": 1690, "unit": "nM"}, {"measurement": "potency estimated from few doses", "setting": "MARK3; compound concentrations: 100 nM and 1000 nM (sheet 'Samples'), CATDS: 1.6672626063874801E-2", "result": 76.4, "unit": "nM"}, {"measurement": "potency estimated from few doses", "setting": "PIP4K2C; compound concentrations: 100 nM and 1000 nM (sheet 'Samples'), CATDS: 6.0874593504341903E-3", "result": 2140, "unit": "nM"}, {"measurement": "potency estimated from few doses", "setting": "RPS6KA4; compound concentrations: 100 nM and 1000 nM (sheet 'Samples'), CATDS: 8.4573730907670092E-3", "result": 470, "unit": "nM"}, {"measurement": "potency estimated from few doses", "setting": "STK16; compound concentrations: 100 nM and 1000 nM (sheet 'Samples'), CATDS: 8.3784020222335102E-3", "result": 485, "unit": "nM"}, {"measurement": "potency estimated from few doses", "setting": "STK4; compound concentrations: 100 nM and 1000 nM (sheet 'Samples'), CATDS: 4.9368785940317003E-2", "result": 11.7, "unit": "nM"}]}, {"smiles": "CN(C)CC(O)COc1ccc(Nc2nccc(-c3cnn4nc(N5CCOCC5)ccc34)n2)cc1", "note": "(centres unmarked) [GW767488X]", "values": [{"measurement": "potency estimated from few doses", "setting": "CDK16; [1]", "result": 262, "unit": "nM"}, {"measurement": "potency estimated from few doses", "setting": "MAPK10; [1]", "result": 107, "unit": "nM"}, {"measurement": "potency estimated from few doses", "setting": "MAPK9; [1]", "result": 134, "unit": "nM"}, {"measurement": "potency estimated from few doses", "setting": "PIP4K2C; [1]", "result": 1440, "unit": "nM"}, {"measurement": "potency estimated from few doses", "setting": "STK16; [1]", "result": 69.2, "unit": "nM"}]}, {"smiles": "CNc1cc(-c2ccc3c(N)n[nH]c3c2)nc(N)n1", "note": "[GSK2224810A]", "values": [{"measurement": "potency estimated from few doses", "setting": "PRKAG2", "result": 1090, "unit": "nM"}]}, {"smiles": "O=C(O)C(F)(F)F.O=c1[nH]ccc2nc(N[C@@H]3CCNC3)nc(Nc3cc(Cl)cc(Cl)c3)c12", "note": "[GSK2188764A]", "values": [{"measurement": "potency estimated from few doses", "setting": "CHEK1; [1]", "result": 711, "unit": "nM"}, {"measurement": "potency estimated from few doses", "setting": "MARK3; [1]", "result": 153, "unit": "nM"}, {"measurement": "potency estimated from few doses", "setting": "PRKAG2", "result": 632, "unit": "nM"}, {"measurement": "potency estimated from few doses", "setting": "RPS6KA4; [1]", "result": 472, "unit": "nM"}, {"measurement": "potency estimated from few doses", "setting": "STK4; [1]", "result": 913, "unit": "nM"}]}, {"smiles": "Cl.Cl.NC[C@H](CC1CCCCC1)NC(=O)c1ccc(-c2ccnc3[nH]ccc23)s1.NC[C@H](CC1CCCCC1)NC(=O)c1ccc(-c2ccnc3[nH]ccc23)s1", "note": "[GSK1581428A]", "values": [{"measurement": "potency estimated from few doses", "setting": "PRKACA", "result": 31, "unit": "nM"}, {"measurement": "potency estimated from few doses", "setting": "PRKACB", "result": 49.7, "unit": "nM"}]}, {"smiles": "Cl.Nc1nc(-c2ccc3c(c2)C(=Cc2cc(Br)c(O)c(Br)c2)C(=O)N3)cs1", "note": "[GW407323A]", "values": [{"measurement": "potency estimated from few doses", "setting": "CDK16; compound concentrations: 100 nM and 1000 nM (sheet 'Samples'), CATDS: 4.1043878899959203E-2", "result": 464, "unit": "nM"}]}, {"smiles": "NS(=O)(=O)c1ccc(N/C=C2\\C(=O)Nc3ccc4ncsc4c32)cc1", "note": "[GW297361X]", "values": [{"measurement": "potency estimated from few doses", "setting": "CDK16; compound concentrations: 100 nM and 1000 nM (sheet 'Samples'), CATDS: 4.8575287587601497E-2", "result": 557, "unit": "nM"}, {"measurement": "potency estimated from few doses", "setting": "RPS6KA4; compound concentrations: 100 nM and 1000 nM (sheet 'Samples'), CATDS: 3.5375158245813998E-2", "result": 1150, "unit": "nM"}, {"measurement": "potency estimated from few doses", "setting": "STK4; compound concentrations: 100 nM and 1000 nM (sheet 'Samples'), CATDS: 4.6410579301478898E-2", "result": 611, "unit": "nM"}]}, {"smiles": "COc1cc[nH]c1/C=C1\\C(=O)Nc2ccc([N+](=O)[O-])c(N3CC[C@@H](O)C3)c21", "note": "[RO0504985-000]", "values": [{"measurement": "potency estimated from few doses", "setting": "CDK16; compound concentrations: 100 nM and 1000 nM (sheet 'Samples'), CATDS: 3.96360486889639E-2", "result": 697, "unit": "nM"}, {"measurement": "potency estimated from few doses", "setting": "MAPK10; compound concentrations: 100 nM and 1000 nM (sheet 'Samples'), CATDS: 3.16649097319332E-2", "result": 1540, "unit": "nM"}, {"measurement": "potency estimated from few doses", "setting": "MAPK9; compound concentrations: 100 nM and 1000 nM (sheet 'Samples'), CATDS: 2.9417077034867501E-2", "result": 2110, "unit": "nM"}, {"measurement": "potency estimated from few doses", "setting": "STK16; compound concentrations: 100 nM and 1000 nM (sheet 'Samples'), CATDS: 3.4591069451125701E-2", "result": 1100, "unit": "nM"}]}, {"smiles": "Cc1occc1-c1nc(N)c(OC[C@@H](N)Cc2c[nH]c3ccccc23)cc1-c1cc2c(C)n[nH]c2cn1", "note": "[GSK1660450B]", "values": [{"measurement": "potency estimated from few doses", "setting": "CSNK1D; [1]", "result": 452, "unit": "nM"}, {"measurement": "potency estimated from few doses", "setting": "MARK3; [1]", "result": 1250, "unit": "nM"}, {"measurement": "potency estimated from few doses", "setting": "PRKACA", "result": 8.55, "unit": "nM"}, {"measurement": "potency estimated from few doses", "setting": "PRKACB", "result": 18.6, "unit": "nM"}, {"measurement": "potency estimated from few doses", "setting": "STK4; [1]", "result": 105, "unit": "nM"}]}, {"smiles": "Cl.Cn1cc(C2=C(c3c4n(c5ccccc35)CCNC4)C(=O)NC2=O)c2ccccc21", "note": "[RO0318365-001]", "values": [{"measurement": "potency estimated from few doses", "setting": "EPHA5; CATDS: 5.66388945901121E-2", "result": 1210, "unit": "nM"}]}, {"smiles": "COc1cc[nH]c1/C=C1\\C(=O)Nc2ccc(F)c(C#C[C@@H](O)[C@@H](N)[C@@H](C)O)c21", "note": "[RO0283120-000]", "values": [{"measurement": "potency estimated from few doses", "setting": "CDK16; [1]", "result": 235, "unit": "nM"}, {"measurement": "potency estimated from few doses", "setting": "MAPK10; [1]", "result": 654, "unit": "nM"}, {"measurement": "potency estimated from few doses", "setting": "MAPK9; [1]", "result": 321, "unit": "nM"}, {"measurement": "potency estimated from few doses", "setting": "MARK3; [1]", "result": 528, "unit": "nM"}, {"measurement": "potency estimated from few doses", "setting": "RPS6KA4; [1]", "result": 421, "unit": "nM"}, {"measurement": "potency estimated from few doses", "setting": "STK16; [1]", "result": 1230, "unit": "nM"}, {"measurement": "potency estimated from few doses", "setting": "STK4; [1]", "result": 765, "unit": "nM"}]}, {"smiles": "NS(=O)(=O)c1ccc(NC=C2C(=O)Nc3ccc4ncsc4c32)cc1", "note": "[GW589933X]", "values": [{"measurement": "potency estimated from few doses", "setting": "CDK16; compound concentrations: 100 nM and 1000 nM (sheet 'Samples'), CATDS: 3.8979394521984997E-2", "result": 193, "unit": "nM"}, {"measurement": "potency estimated from few doses", "setting": "RPS6KA4; compound concentrations: 100 nM and 1000 nM (sheet 'Samples'), CATDS: 2.5851222500782998E-2", "result": 479, "unit": "nM"}, {"measurement": "potency estimated from few doses", "setting": "STK4; compound concentrations: 100 nM and 1000 nM (sheet 'Samples'), CATDS: 3.75205363662858E-2", "result": 208, "unit": "nM"}]}, {"smiles": "CNc1nccc(-c2ccc3c(N)n[nH]c3c2)n1", "note": "[GSK2206003A]", "values": [{"measurement": "potency estimated from few doses", "setting": "MARK3; compound concentrations: 100 nM and 1000 nM (sheet 'Samples'), CATDS: 5.1673366030294897E-2", "result": 1410, "unit": "nM"}]}]}
